# Screening data as filed in PubChem BioAssay.
# In the library only some 2.9% were active in any assay of this set; here they are far more common.
# rCAG binder = r(CAG) repeat RNA binding; TO-PRO-1 dye displacement fluorescence; inhibition, % at 3 µM; hit rate 1.3% among 370,000;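 active means inhibition above the plate cutoff, the mean of all test compounds on that plate plus 3 SD, cut at about 35% in these data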;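 further: 0% = DMSO alone and 100% = 100 µM mitoxantrone as full dye displacement; higher means more dye released from RNA so lower well fluorescence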
# ZTA counter = blocks Epstein-Barr virus ZTA, an EBNA-1 counter-screen; P03206; ZTA-DNA binding, fluorescence polarization; inhibition, % at 11 µM; hit rate 0.15% among 320,000; AID 2234; in the data active means inhibition above about 33%
# Target sequence (P03206 whole entry, looked up): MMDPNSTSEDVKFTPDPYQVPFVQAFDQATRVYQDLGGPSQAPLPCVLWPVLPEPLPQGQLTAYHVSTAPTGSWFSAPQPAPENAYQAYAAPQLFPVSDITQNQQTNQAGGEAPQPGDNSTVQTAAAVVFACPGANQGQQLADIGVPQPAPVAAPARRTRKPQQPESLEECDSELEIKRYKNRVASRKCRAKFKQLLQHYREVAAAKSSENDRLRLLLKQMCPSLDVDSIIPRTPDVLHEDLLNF
# EBNA-1 inh = blocks EBNA-1 binding to DNA. EBNA-1 DNA binding, fluorescence polarization. inhibition, % at 14.8 µM. hit rate 0.34% among 300,000. AID 1950; in the data active means inhibition above about 28%
# PAFAH2 inh = inhibitors of human PAFAH2; inhibition, % at 3.39 µM; hit rate 0.99% among 340,000; Q99487; AID 492956; recombinant PAFAH2, FP-rhodamine activity probe, fluorescence polarization;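 active means inhibition above the mean over all tested compounds plus 3 SD, cut at about 30% in these data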;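 further: inhibitors block probe labeling of enzyme so polarization drops; 0% = enzyme with DMSO and 100% = wells lacking PAFAH2 protein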
# PAFAH1B2 FP inh = blocks human PAF acetylhydrolase 1b catalytic subunit 2. hit rate 1.2% among 340,000. recombinant PAFAH1B2, FP-rhodamine activity probe, fluorescence polarization. inhibition, % at 3.39 µM. AID 492953. P68402;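 active means inhibition above the mean of all tested compounds plus 3 SD, cut at about 24% in these data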;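 further: 0% = enzyme with DMSO and 100% = wells lacking PAFAH1B2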
# Target sequence (P68402 whole entry, looked up): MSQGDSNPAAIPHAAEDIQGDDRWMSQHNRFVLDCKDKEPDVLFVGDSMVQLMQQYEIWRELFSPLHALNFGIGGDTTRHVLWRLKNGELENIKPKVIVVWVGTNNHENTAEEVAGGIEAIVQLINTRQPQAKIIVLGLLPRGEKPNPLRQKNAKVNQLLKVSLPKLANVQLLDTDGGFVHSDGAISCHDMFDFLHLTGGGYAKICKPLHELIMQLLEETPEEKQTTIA
# PAFAH1B3 inh = blocks human PAF acetylhydrolase 1B catalytic subunit 3; hit rate 0.28% among 340,000; recombinant PAFAH1B3, FP-rhodamine probe, fluorescence polarization; AID 492972; Q15102; inhibition, % at 3.39 µM;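 active means inhibition above the screen-wide average of all tested compounds plus 3 SD, cut at about 25% in these data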;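 further: 0% = enzyme with DMSO only and 100% = wells lacking PAFAH1B3 protein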
# rCAG bind conf = r(CAG) RNA repeat binding, confirmation | shares compounds with rCAG binder | TO-PRO-1 dye displacement fluorescence | inhibition, % at 3 µM | hit rate 70% among 4,300;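 active means inhibition above a per-plate cutoff, the mean inhibition of sample wells plus 3 SD, cut at about 35% in these data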;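 further: loss of TO-PRO-1 fluorescence as compound displaces dye from 1x1 AA loop RNA; 0% = DMSO only wells and 100% = 100 µM mitoxantrone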
# dCAG dye counter = DNA CAG dye complex inhibition counter-screen | AID 652068 | hit rate 94% among 4,300 | d(CAG) DNA oligo TO-PRO-1 dye displacement, fluorescence | inhibition, % at 3 µM | shares compounds with rCAG binder;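 active means inhibition above its plate's cutoff, the mean test-well inhibition plus 3 SD, cut at about 4.8% in these data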;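 further: 0% = DNA dye mix with DMSO and 100% = 100 µM mitoxantrone; hits displace the dye from DNA and so lower well fluorescence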
# * hit, by the source's call; / = no result shown.
SMILES,rCAG binder,ZTA counter,EBNA-1 inh,PAFAH2 inh,PAFAH1B2 FP inh,PAFAH1B3 inh,rCAG bind conf,dCAG dye counter
O=C(/C=C/c1ccco1)Nc1cccc(C(=O)Nc2ccccc2C(=O)O)c1,67*,5,1,2,-6,2,82*,49*
O=C(Nc1ccc(S(=O)(=O)Nc2nccs2)cc1)C1=NN(c2ccccc2)C(=O)CC1,36*,-16,-15,10,3,2,29,14*
O=C(c1ccc(F)cc1Cl)N(Cc1ccccn1)CC1CCCO1 (stereo not drawn),2,/,/,/,/,/,/,/
COc1ccc(C(=O)CSc2nnc(-c3ccco3)c(-c3ccco3)n2)cc1,51*,/,/,20,8,9,49*,22*
Cc1cc(N2CCN(CC(C)(C)O)C[C@@H]2C)ccc1N1CCN(Cc2ccccc2)[C@H](C)C1,2,/,/,/,/,/,/,/
O=C(CCC1CCCCC1)Nc1cccc(C(=O)Nc2ccc(C(=O)O)cc2)c1,35*,0,-4,5,-2,5,27,5.5*
O=C(CSc1ccc(-c2ccco2)nn1)c1ccc(F)cc1,37*,18,13,11,1,8,9,4
C[C@@H]1CCCCO[C@@H](CN(C)S(=O)(=O)c2cccs2)[C@@H](C)CN([C@H](C)CO)C(=O)c2cc(NS(=O)(=O)c3ccccc3)ccc2O1,10,/,/,/,/,/,/,/
C/C(=N\NC(=O)c1cccc(S(=O)(=O)Nc2ccccc2Cl)c1)c1ccco1,48*,2,6,9,2,4,18,6.8*
Cc1ccc(NC(=O)c2cccc(NC(=O)/C=C/c3ccco3)c2)cc1C,33,-21,-8,-24,-16,-24,/,/
CN(C)c1cccc(C(=O)Nc2ccc(S(=O)(=O)Nc3nccs3)cc2)c1,36*,/,/,12,10,17,28,10.0*
C/C(N)=C(/C#N)C(=O)CSc1nc2cc(Cl)ccc2s1,15,-3,7,6,-2,5,/,/
O=C(O)c1cccc(NC(=O)c2ccccc2)c1,0,/,/,8,-3,-2,/,/
C[C@@H]1COc2cccc(NCCCN3CCOCC3)c2S(=O)(=O)N1,1,/,/,/,/,/,/,/
COc1cccc(O[C@H]2C=C[C@@H](c3ccccc3)O[C@@H]2CO)c1,5,/,/,/,/,/,/,/
COC(=O)C1CN(C2CCCC2)CCS(=O)(=O)N1Cc1cn(Cc2ccc(OC)cc2)nn1 (stereo not drawn),-1,/,/,/,/,/,/,/
O=C(/C=C/c1ccco1)NC(=S)Nc1ccc(Cl)cn1,39*,-15,-13,7,-1,5,14,6.9*
Cc1ccc(N2NC(=O)/C(=C/c3ccc(-c4ccc(Cl)c(C(=O)O)c4)o3)C2=O)cc1,21,-10,-1,24,0,5,/,/
O=C(Nc1cccc(S(=O)(=O)N2CCCCCC2)c1)C1CCN(C(=O)c2ccc(F)cc2)CC1,-1,-7,2,6,4,-1,/,/
O=c1cc(-c2ccccc2)[nH]n1-c1nc2ccccc2[nH]1,65*,-1,9,5,3,8,16,9.1*
CCCn1nc([N+](=O)[O-])c(C(C#N)c2nc3ccccc3o2)c(Cl)c1=O (stereo not drawn),80*,11,-8,46*,39*,28*,77*,37*
CCc1ccccc1NC(=O)c1cccc(NC(=O)/C=C/c2ccco2)c1,10,6,4,-13,2,14,/,/
FC(F)(F)c1cccc(NC(=S)NNC(=S)NCc2ccccc2)c1,78*,25,10,14,19,16,63*,33*
O=C(Nc1ccc(S(=O)(=O)Nc2nccs2)cc1)c1cccc(F)c1,13,6,-4,-2,4,-1,/,/
O=C(O)c1cccc(NC(=O)c2cc(NC(=O)c3ccccc3)cc(NC(=O)c3ccccc3)c2)c1,66*,-12,-2,-40,-1,-4,60*,24*
SMILES,rCAG binder,ZTA counter,EBNA-1 inh,PAFAH2 inh,PAFAH1B2 FP inh,PAFAH1B3 inh,rCAG bind conf,dCAG dye counter
O=C1/C(=C/C=C/c2ccco2)SC(=S)N1c1ccc(O)cc1,74*,23,22,17,-4,7,77*,46*
CN(C)C(CNC(=O)c1cccc(S(=O)(=O)Nc2ccccc2Cl)c1)c1ccco1 (stereo not drawn),9,-15,/,7,4,2,/,/
O=C(Nc1ccncc1)c1cc(-c2ccccn2)nc2ccccc12,1,12,-4,1,7,-1,/,/
O=C(O)c1cccc(NC(=S)NC(=O)C(c2ccccc2)c2ccccc2)c1,45*,11,7,1,15,4,34,9.3*
Cc1cc(Nc2cccc(Cl)c2)nc(-c2ccccc2O)n1,36*,15,14,-11,4,9,24,10.0*
CCc1cc(=O)[nH]c(-n2[nH]c(-c3ccccc3)cc2=O)n1,17,14,12,21,6,7,/,/
N#Cc1ccccc1S(=O)c1ccccc1C(=O)Nc1ccccc1 (stereo not drawn),2,15,6,6,-1,5,/,/
O=S(=O)(Nc1nc2ccccc2nc1Nc1ccc(N2CCOCC2)cc1)c1cc(Cl)ccc1Cl,6,-16,1,8,3,6,/,/
O=C(Nc1ccccc1C(=O)O)c1cccc(NC(=O)c2ccccc2Br)c1,48*,7,2,-10,4,5,33,9.5*
O=S(=O)(Nc1nccs1)c1ccc(Nc2nnc(-c3ccccc3)c3ccccc23)cc1,54*,0,9,9,-2,-2,65*,27*
COc1ccc(C(=O)CCC(=O)N2CCN(c3ccccc3)CC2)cc1,6,-8,-5,-2,2,3,/,/
COc1ccccc1NS(=O)(=O)c1cc(N/C(=N/S(=O)(=O)c2ccccc2)c2ccc(F)cc2)ccc1Cl,16,/,/,/,/,/,/,/
CCCCCCN1C[C@@H](n2cc(COC(=O)c3ccccc3)nn2)[C@H](O)C[C@@H]1c1ccccc1,2,/,/,/,/,/,/,/
Cc1cc(C)cc(Nc2nc3ccccc3c(=O)[nH]2)c1,41*,4,0,9,4,3,14,16*
CCC(=O)Nc1cc(Cl)ccc1C(=O)O,-1,-10,4,0,0,-4,/,/
COC12CC(=O)C(C(C)=O)=C(O)C1(C)c1c(O)c(C)c(O)c(C(C)=O)c1O2 (stereo not drawn),54.8*,/,/,/,/,/,67.4*,30.3*
C#CCNC(=O)c1cnn(-c2ccccc2)c1N,1,/,/,/,/,/,/,/
O=C(Nc1ccccc1C(=O)O)c1cccc(F)c1,0,5,5,-2,3,7,/,/
CC(C)Nc1nc2ccccc2c(=O)[nH]1,-1,2,-2,0,6,8,/,/
